# Counter-ions that a name gives are not always drawn.
# Legend:
# Conditions in all cases: incubation time: 27 h, anaerobic, 37 °C;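 for the amine columns active = adjusted P below 0.05 in both replicates with a change the same way and a mean fold change under 0.8 or over 1.25; inactive = the rest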
# [1] = test system: Clostridium sporogenes DSM 1664; assay: growth (OD595) fold change vs plate DMSO controls (fold change (ratio)); higher = more growth
# Summary of the method: (§1)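 Growth is the fold change relative to the median of plate DMSO controls. Readings came from anaerobic mGAM cultures in 96-well plates grown for 27 h at 37 °C and read at 595 nm. They were blank-subtracted, corrected for compound background with 20 µM compound solutions in water, and converted to OD with a calibration factor of 5. Values are means of 2 biological replicates, and fold changes above 1.5 were set to NA.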
# [2] = test system: Escherichia coli IAI1; assay: as above
# Summary of the method: as §1
# [3] = test system: Klebsiella aerogenes DSM 30053; assay: as above
# Summary of the method: as §1
# [4] = test system: Ruminococcus gnavus DSM 108212; assay: as above
# Summary of the method: as §1
# [5] = test system: Klebsiella aerogenes DSM 30053; assay: fold change of Histamine concentration vs plate DMSO controls (fold change (ratio)); higher = more amine produced, active = hit call of the paper (significant change in both replicates, either direction)
# Summary of the method: (§2)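 In 80 µL wells, cultures of four gut bacterial strains in mGAM started at OD 0.1 before a 1:1 dilution and grew anaerobically at 37 °C for 27 h. Compounds were added to 20 µM final, except sweeteners at 50 µM final. After extraction of whole cultures with cold acetonitrile/methanol plus 0.1% formic acid and centrifugation, amines were measured by LC–triple-quadrupole MS in dynamic MRM mode against external calibration curves, with within-batch drift correction. Values give fold change over DMSO controls on the same plate, averaged across 2 biological replicates.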
# [6] = test system: Clostridium sporogenes DSM 1664; assay: fold change of Tryptamine concentration vs plate DMSO controls (fold change (ratio)); higher = more amine produced, active = hit call of the paper (significant change in both replicates, either direction)
# Summary of the method: as §2
# [7] = test system: Ruminococcus gnavus DSM 108212; assay: as above
# Summary of the method: as §2
# [8] = test system: Escherichia coli IAI1; assay: fold change of Putrescine concentration vs plate DMSO controls (fold change (ratio)); higher = more amine produced, active = hit call of the paper (significant change in both replicates, either direction)
# Summary of the method: as §2
# [9] = test system: Klebsiella aerogenes DSM 30053; assay: as above
# Summary of the method: as §2
# [10] = test system: Escherichia coli IAI1; assay: fold change of Cadaverine concentration vs plate DMSO controls (fold change (ratio)); higher = more amine produced, active = hit call of the paper (significant change in both replicates, either direction)
# Summary of the method: as §2
# [11] = test system: Klebsiella aerogenes DSM 30053; assay: as above
# Summary of the method: as §2
# [12] = test system: Ruminococcus gnavus DSM 108212; assay: fold change of 2-Phenylethylamine concentration vs plate DMSO controls (fold change (ratio)); higher = more amine produced, active = hit call of the paper (significant change in both replicates, either direction)
# Summary of the method: as §2
Structure (SMILES),growth [1],growth [2],growth [3],growth [4],fold change of Histamine concentration [5],fold change of Tryptamine concentration [6],fold change of Tryptamine concentration [7],fold change of Putrescine concentration [8],fold change of Putrescine concentration [9],fold change of Cadaverine concentration [10],fold change of Cadaverine concentration [11],fold change of 2-Phenylethylamine concentration [12]
COc1cc(N)c(Cl)cc1C(=O)NC1CCN(Cc2ccccc2)CC1 [Clebopride maleate] (20 µM),1.05,0.95,0.981,0.875,1 (inactive),1.01 (inactive),0.985 (inactive),0.926 (inactive),0.976 (inactive),0.984 (inactive),0.999 (inactive),0.985 (inactive)
N#CC(c1ccc(Cl)cc1)c1c(Cl)cc(-n2ncc(=O)[nH]c2=O)cc1Cl (centres undefined) [Diclazuril] (20 µM),0.806,0.993,1.08,0.961,0.913 (inactive),0.791 (inactive),0.778 (active),0.911 (inactive),0.967 (inactive),0.99 (inactive),1.03 (inactive),0.81 (inactive)
CCOc1ccc2ccccc2c1C(=O)N[C@@H]1C(=O)N2[C@@H]1SC(C)(C)[C@@H]2C(=O)O [Nafcillin sodium salt monohydrate] (20 µM),0,0.973,1.01,0,0.899 (inactive),0.0237 (active),0.0506 (active),0.908 (inactive),1.06 (inactive),1.02 (inactive),1.02 (inactive),0.0511 (active)
CN1CCCCC1CCN1c2ccccc2Sc2ccc([S+](C)[O-])cc21 (centres undefined) [Mesoridazine besylate] (20 µM),1.12,0.991,0.974,0.756,1.1 (inactive),0.992 (inactive),1.02 (inactive),1 (inactive),1.02 (inactive),1.01 (inactive),0.978 (inactive),0.987 (inactive)
N=C(N)c1ccc(OCCCCCOc2ccc(C(=N)N)cc2)cc1 [Pentamidine isethionate] (20 µM),1.15,1.05,0.985,1.35,0.984 (inactive),0.79 (inactive),0.365 (active),0.993 (inactive),0.914 (inactive),0.825 (inactive),1.01 (inactive),0.38 (active)
CCCOc1ccc2[nH]c(NC(=O)OC)nc2c1 [Oxibendazol] (20 µM),0.862,0.999,0.972,0.869,1.04 (inactive),0.982 (inactive),1 (inactive),1 (inactive),1.02 (inactive),1 (inactive),0.987 (inactive),0.996 (inactive)
O=C(NCCNCC(O)COc1ccc(O)cc1)N1CCOCC1 (centres undefined) [Xamoterol hemifumarate] (20 µM),1.1,0.989,0.983,1,1.06 (inactive),0.992 (inactive),0.889 (inactive),1.03 (inactive),1.03 (inactive),1 (inactive),0.986 (inactive),0.868 (inactive)
O=C(Nc1cccc2c(=O)cc(-c3nnn[nH]3)oc12)c1ccc(OCCCCc2ccccc2)cc1 [Pranlukast] (20 µM),1.1,1.07,0.999,0.934,0.986 (inactive),0.686 (active),0.804 (inactive),1.02 (inactive),1.01 (inactive),1.03 (inactive),1.02 (inactive),0.865 (inactive)
O=C(O)c1cc(=O)c2c(OCC(O)COc3cccc4oc(C(=O)O)cc(=O)c34)cccc2o1 [Cromolyn disodium salt] (20 µM),1.06,1.05,1.02,1.11,0.943 (inactive),0.983 (inactive),1.04 (inactive),0.994 (inactive),0.96 (inactive),0.99 (inactive),0.979 (inactive),1.06 (inactive)
CN1CCC[C@@H]1Cc1c[nH]c2ccc(CCS(=O)(=O)c3ccccc3)cc12 [Eletriptan] (20 µM),0.866,1.04,0.965,0.979,1.05 (inactive),1.05 (inactive),1.02 (inactive),1.08 (inactive),0.973 (inactive),0.955 (inactive),0.994 (inactive),1.05 (inactive)
CN(C(=O)C(Cl)Cl)c1ccc(OC(=O)c2ccco2)cc1 [Diloxanide furoate] (20 µM),1.1,0.998,1.01,0.993,1 (inactive),0.918 (inactive),0.915 (inactive),1.02 (inactive),1 (inactive),0.973 (inactive),0.997 (inactive),0.979 (inactive)
OCCN1CCN(CC/C=C2/c3ccccc3Sc3ccc(Cl)cc32)CC1 [Zuclopenthixol dihydrochloride] (20 µM),0.904,1.25,1.01,0.937,1.03 (inactive),0.993 (inactive),0.919 (inactive),1.31 (inactive),0.994 (inactive),1.09 (inactive),0.992 (inactive),0.947 (inactive)

# — the supplement of paper PMC12494721
